{"source": "paper PMC7862700", "about": "“An all-to-all approach to the identification of sequence-specific readers for epigenetic DNA modifications on cytosine”", "experiment_in_all_cases": "DAPPL (digital affinity profiling via proximity ligation, sequencing); 10 mM Tris-HCl pH 7.5, 50 mM NaCl, 1 mM DTT, 4% glycerol, room temperature, 30 min; GST-TFs on glutathione beads, 16-mer random dsDNA library, 0.1% formaldehyde crosslink after washing; high values mean tight binding", "conditions_in_all_cases": "protein: recombinant; tags: N-terminal GST; dsDNA, one strand shown", "key": {"[1]": {"target": "T1, ELK1 (Homo sapiens, UniProt P19419 1-428)", "T1 sequence": "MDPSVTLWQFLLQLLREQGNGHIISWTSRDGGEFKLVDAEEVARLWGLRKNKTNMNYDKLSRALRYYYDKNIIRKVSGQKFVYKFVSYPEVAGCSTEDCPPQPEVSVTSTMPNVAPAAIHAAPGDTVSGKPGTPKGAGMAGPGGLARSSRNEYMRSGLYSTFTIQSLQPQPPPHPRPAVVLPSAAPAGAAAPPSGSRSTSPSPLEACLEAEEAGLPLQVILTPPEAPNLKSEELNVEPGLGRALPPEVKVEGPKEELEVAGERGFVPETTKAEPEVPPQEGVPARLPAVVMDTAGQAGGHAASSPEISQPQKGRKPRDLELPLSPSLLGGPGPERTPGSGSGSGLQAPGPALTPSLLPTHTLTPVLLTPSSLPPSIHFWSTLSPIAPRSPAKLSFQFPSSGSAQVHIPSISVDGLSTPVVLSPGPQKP", "how_it_was_run": "(§1)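 Yeast served to express human transcription factors as GST fusions, which were then captured on glutathione beads and labelled with DNA barcodes. Pooled with a tag-only sample, they were incubated with 200 nmole of a 16-mer random double-stranded DNA library for 30 min at room temperature in Tris/NaCl/DTT/glycerol buffer, washed, crosslinked with 0.1% formaldehyde, ligated by proximity, amplified by PCR and sequenced. Dividing each hexamer's read frequency for a factor by its frequency for the tag-only sample gives the binding signal.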"}, "[2]": {"target": "T2, ERG (Homo sapiens, UniProt P11308 1-479)", "T2 sequence": "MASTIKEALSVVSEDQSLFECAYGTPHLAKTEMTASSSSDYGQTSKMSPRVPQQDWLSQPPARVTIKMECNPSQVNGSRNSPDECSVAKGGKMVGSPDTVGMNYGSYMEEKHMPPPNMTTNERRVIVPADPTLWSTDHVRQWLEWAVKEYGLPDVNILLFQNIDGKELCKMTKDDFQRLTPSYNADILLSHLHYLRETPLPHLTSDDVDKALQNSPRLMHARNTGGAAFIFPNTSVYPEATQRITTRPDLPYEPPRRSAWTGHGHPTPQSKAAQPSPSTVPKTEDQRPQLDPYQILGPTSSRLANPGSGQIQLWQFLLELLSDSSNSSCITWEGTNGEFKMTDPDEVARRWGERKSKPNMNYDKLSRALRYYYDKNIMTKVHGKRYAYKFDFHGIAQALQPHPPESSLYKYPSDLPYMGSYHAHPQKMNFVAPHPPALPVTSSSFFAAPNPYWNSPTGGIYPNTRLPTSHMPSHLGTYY", "how_it_was_run": "as §1"}, "[3]": {"target": "ELF1 (Homo sapiens, UniProt P32519 1-619)", "sequence (P32519 whole entry)": "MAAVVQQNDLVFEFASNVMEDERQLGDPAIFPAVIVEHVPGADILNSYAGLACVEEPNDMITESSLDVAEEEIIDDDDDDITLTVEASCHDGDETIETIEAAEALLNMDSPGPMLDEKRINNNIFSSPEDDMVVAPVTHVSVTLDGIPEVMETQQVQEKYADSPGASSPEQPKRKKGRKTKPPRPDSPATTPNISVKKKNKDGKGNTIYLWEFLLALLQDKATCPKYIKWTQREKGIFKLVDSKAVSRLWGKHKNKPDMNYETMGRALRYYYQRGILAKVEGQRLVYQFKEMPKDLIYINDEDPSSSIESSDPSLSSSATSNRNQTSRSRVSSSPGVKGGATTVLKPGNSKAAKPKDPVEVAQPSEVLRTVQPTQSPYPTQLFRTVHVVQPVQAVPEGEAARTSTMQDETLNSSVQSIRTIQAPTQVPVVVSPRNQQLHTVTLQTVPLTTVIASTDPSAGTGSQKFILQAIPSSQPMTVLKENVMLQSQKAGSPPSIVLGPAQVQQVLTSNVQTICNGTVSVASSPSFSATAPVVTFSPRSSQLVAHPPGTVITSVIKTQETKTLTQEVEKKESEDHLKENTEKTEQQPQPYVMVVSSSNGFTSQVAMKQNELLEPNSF", "how_it_was_run": "as §1"}, "[4]": {"target": "T3, EHF (Homo sapiens, UniProt Q9NZC4 1-300)", "T3 sequence": "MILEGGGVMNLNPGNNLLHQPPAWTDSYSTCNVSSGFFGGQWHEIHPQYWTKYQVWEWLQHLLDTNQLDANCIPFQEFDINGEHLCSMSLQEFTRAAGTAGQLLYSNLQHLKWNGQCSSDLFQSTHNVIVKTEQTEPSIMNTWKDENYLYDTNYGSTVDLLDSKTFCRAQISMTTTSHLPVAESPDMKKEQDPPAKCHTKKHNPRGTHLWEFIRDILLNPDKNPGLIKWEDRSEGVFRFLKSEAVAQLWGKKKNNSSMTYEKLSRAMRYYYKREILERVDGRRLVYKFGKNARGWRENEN", "how_it_was_run": "as §1"}, "[5]": {"target": "SPIB (Homo sapiens, UniProt Q01892 1-262)", "sequence (Q01892 whole entry)": "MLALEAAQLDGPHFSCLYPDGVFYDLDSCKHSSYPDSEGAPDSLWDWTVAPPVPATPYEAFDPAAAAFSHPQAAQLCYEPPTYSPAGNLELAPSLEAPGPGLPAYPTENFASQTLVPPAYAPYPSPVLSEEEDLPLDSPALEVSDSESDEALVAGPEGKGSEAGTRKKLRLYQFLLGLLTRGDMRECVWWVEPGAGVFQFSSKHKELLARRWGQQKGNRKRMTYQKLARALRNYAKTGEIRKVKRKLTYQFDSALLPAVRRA", "how_it_was_run": "as §1"}, "[6]": {"target": "T4, FEV (Homo sapiens, UniProt Q99581 1-238)", "T4 sequence": "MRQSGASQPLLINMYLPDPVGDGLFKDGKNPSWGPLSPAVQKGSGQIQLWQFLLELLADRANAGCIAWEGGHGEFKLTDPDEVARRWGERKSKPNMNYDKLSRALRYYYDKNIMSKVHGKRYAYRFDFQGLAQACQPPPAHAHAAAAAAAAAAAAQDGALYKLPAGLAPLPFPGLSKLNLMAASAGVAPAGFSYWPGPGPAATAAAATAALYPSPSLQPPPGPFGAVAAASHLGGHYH", "how_it_was_run": "as §1"}, "[7]": {"target": "ETV5 (Homo sapiens, UniProt P41161 1-510)", "sequence (P41161 whole entry)": "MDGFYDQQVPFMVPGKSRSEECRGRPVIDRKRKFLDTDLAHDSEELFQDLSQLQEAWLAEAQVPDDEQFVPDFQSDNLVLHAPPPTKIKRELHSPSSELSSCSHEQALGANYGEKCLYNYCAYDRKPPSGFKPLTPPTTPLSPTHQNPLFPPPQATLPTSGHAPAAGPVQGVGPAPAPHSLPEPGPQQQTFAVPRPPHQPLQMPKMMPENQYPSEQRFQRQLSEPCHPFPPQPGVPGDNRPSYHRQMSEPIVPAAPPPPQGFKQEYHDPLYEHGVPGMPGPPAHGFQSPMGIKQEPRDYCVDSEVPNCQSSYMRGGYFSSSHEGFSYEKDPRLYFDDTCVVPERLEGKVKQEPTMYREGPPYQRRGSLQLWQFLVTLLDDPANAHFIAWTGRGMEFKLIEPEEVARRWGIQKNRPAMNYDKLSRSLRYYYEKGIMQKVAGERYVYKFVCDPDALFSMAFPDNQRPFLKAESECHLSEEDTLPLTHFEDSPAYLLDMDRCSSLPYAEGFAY", "how_it_was_run": "as §1"}, "[8]": {"target": "ELF4 (Homo sapiens, UniProt Q99607 1-663)", "sequence (Q99607 whole entry)": "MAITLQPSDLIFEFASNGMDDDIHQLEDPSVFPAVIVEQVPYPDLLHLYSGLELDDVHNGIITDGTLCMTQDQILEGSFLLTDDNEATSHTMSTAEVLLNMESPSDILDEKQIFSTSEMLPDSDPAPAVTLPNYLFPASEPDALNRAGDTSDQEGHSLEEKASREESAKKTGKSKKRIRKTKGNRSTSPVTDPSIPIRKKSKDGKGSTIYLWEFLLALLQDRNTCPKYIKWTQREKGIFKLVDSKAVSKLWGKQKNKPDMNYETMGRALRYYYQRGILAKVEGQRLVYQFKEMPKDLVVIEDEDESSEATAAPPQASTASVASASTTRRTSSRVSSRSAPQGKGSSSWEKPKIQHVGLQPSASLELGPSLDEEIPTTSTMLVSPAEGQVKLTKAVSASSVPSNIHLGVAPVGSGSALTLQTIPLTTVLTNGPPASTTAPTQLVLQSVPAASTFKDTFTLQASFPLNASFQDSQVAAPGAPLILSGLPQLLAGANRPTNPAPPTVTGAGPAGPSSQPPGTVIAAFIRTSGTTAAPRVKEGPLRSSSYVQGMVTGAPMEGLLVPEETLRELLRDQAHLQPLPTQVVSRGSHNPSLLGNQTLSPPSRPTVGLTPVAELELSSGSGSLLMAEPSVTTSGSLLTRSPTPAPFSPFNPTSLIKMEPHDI", "how_it_was_run": "as §1"}, "[9]": {"target": "T5, ELK4 (Homo sapiens, UniProt P28324-2 1-405)", "T5 sequence": "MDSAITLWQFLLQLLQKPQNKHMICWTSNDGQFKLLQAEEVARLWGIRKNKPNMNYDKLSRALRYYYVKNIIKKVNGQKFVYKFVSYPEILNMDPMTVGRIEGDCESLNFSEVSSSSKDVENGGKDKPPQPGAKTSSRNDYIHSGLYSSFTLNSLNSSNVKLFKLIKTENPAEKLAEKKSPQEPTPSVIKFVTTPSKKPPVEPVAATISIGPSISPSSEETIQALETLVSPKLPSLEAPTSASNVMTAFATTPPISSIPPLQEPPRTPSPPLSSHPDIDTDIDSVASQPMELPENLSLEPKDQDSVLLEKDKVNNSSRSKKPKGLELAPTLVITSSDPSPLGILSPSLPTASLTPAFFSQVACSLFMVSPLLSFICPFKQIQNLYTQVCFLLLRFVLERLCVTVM", "how_it_was_run": "as §1"}, "[10]": {"target": "T6, ETV2 (Homo sapiens, UniProt O00321 1-342)", "T6 sequence": "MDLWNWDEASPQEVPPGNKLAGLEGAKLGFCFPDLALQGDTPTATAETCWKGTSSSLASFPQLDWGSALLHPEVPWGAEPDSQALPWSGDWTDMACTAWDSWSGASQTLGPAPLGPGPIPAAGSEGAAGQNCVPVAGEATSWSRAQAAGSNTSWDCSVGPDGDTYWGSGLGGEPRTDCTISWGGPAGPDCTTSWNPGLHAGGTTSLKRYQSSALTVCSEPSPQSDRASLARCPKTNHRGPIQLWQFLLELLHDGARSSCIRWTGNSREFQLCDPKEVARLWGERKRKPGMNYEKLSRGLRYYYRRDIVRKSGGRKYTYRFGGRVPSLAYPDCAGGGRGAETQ", "how_it_was_run": "as §1"}, "[11]": {"target": "T7, ELF3 (Homo sapiens, UniProt P78545 1-371)", "T7 sequence": "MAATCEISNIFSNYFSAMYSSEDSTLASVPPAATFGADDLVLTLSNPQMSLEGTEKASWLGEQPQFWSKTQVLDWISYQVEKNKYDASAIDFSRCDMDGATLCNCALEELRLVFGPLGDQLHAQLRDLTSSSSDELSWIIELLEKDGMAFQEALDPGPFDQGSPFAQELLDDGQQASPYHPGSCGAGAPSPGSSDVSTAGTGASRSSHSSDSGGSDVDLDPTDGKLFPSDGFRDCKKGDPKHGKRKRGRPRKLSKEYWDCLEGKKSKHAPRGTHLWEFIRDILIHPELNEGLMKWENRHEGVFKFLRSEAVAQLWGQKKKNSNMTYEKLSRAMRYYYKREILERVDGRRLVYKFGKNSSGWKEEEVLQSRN", "how_it_was_run": "as §1"}, "[12]": {"target": "ETV1 (Homo sapiens, UniProt P50549 1-477)", "sequence (P50549 whole entry)": "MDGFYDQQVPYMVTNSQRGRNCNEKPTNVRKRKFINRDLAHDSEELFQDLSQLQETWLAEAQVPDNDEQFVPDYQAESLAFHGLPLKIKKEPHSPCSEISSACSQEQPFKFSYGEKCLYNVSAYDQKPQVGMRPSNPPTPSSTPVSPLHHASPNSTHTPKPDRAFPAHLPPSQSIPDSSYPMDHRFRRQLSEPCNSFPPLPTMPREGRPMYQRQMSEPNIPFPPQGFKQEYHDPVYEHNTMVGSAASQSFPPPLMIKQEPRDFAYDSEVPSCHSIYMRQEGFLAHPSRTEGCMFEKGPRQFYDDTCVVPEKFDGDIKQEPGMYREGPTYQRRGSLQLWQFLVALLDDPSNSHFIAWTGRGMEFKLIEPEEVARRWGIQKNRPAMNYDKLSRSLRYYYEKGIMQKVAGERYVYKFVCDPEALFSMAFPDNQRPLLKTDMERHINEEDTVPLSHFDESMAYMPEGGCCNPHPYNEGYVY", "how_it_was_run": "as §1"}, "[13]": {"target": "T8, ERF (Homo sapiens, UniProt P50548 1-548)", "T8 sequence": "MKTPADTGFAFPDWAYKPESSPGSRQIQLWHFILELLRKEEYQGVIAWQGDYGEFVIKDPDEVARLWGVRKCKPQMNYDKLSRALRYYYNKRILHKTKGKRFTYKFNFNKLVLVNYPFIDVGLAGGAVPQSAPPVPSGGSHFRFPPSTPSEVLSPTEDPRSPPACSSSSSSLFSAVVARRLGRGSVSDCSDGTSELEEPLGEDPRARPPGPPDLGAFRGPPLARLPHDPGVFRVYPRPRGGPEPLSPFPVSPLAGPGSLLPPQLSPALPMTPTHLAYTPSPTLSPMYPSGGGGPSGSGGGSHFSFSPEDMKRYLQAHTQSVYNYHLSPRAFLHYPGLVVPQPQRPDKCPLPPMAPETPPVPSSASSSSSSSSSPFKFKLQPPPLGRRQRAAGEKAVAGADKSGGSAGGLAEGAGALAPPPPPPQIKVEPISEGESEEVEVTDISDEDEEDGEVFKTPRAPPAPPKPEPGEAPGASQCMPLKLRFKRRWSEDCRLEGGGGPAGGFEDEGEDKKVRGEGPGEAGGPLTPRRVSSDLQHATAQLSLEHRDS", "how_it_was_run": "as §1"}, "[14]": {"target": "T9, ETV3L (Homo sapiens, UniProt Q6ZN32 1-361)", "T9 sequence": "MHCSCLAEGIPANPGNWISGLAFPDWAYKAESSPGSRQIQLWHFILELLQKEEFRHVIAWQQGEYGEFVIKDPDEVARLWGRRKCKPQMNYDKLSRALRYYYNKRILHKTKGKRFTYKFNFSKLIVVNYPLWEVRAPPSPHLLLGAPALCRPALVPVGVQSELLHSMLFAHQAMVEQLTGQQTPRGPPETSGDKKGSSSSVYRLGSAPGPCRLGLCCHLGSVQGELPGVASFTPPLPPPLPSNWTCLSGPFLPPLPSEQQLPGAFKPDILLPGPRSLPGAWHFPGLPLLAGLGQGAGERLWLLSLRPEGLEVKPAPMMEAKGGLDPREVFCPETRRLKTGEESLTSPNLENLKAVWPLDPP", "how_it_was_run": "as §1"}, "[15]": {"target": "T10, ETS2 (Homo sapiens, UniProt P15036 1-469)", "T10 sequence": "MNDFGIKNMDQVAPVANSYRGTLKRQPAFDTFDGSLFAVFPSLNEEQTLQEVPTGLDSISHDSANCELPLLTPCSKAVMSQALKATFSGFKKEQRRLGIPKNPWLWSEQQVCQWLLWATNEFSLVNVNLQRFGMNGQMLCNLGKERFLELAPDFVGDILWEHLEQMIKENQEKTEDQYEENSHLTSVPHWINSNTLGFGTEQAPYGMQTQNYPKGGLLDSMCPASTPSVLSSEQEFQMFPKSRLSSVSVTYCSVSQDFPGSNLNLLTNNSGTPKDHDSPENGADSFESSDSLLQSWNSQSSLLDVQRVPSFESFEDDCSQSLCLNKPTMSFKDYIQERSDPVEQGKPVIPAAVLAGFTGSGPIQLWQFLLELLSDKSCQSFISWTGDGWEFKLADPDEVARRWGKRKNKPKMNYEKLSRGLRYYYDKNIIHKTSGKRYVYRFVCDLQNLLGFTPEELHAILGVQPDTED", "how_it_was_run": "as §1"}, "[16]": {"target": "T11, SPDEF (Homo sapiens, UniProt O95238 1-335)", "T11 sequence": "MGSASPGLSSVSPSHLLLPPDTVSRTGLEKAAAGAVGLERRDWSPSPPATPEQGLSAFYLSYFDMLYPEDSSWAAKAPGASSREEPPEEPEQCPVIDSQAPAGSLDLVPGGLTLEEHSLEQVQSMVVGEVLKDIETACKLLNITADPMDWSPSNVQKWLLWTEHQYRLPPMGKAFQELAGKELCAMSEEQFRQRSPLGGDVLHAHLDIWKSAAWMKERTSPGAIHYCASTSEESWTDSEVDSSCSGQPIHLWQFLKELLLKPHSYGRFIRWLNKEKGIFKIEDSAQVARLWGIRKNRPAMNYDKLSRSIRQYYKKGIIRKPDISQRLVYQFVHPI", "how_it_was_run": "as §1"}, "[17]": {"target": "T12, ETV3 (Homo sapiens, UniProt P41162-2 1-143)", "T12 sequence": "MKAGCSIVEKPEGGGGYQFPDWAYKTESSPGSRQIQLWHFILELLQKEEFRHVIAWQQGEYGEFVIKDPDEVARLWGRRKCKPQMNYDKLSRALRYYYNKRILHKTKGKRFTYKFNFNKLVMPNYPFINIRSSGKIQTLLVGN", "how_it_was_run": "as §1"}, "[18]": {"target": "ETV6 (Homo sapiens, UniProt P41212 1-452)", "sequence (P41212 whole entry)": "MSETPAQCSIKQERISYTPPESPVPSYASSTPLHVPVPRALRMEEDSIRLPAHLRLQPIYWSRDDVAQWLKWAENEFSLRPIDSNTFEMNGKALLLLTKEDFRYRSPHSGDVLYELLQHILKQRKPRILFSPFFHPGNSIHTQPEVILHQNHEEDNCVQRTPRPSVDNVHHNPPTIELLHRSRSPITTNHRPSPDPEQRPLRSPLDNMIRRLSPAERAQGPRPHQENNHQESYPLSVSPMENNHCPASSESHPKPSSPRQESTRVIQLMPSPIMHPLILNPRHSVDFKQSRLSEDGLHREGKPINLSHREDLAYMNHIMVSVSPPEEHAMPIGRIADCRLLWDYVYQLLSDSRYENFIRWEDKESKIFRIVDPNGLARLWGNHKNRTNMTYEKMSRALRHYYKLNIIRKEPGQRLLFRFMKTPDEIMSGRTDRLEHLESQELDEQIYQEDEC", "how_it_was_run": "as §1"}}, "data": [{"sequence": "CAAGTT", "values": [{"measurement": "binding signal", "setting": "[1]", "value": "1.06 fold enrichment (6-mer frequency, TF over GST control)"}, {"measurement": "binding signal", "setting": "[2]", "value": "1.08 fold enrichment (6-mer frequency, TF over GST control)"}, {"measurement": "binding signal", "setting": "[3]", "value": "1.06 fold enrichment (6-mer frequency, TF over GST control)"}, {"measurement": "binding signal", "setting": "[4]", "value": "1.02 fold enrichment (6-mer frequency, TF over GST control)"}, {"measurement": "binding signal", "setting": "[5]", "value": "1.1 fold enrichment (6-mer frequency, TF over GST control)"}, {"measurement": "binding signal", "setting": "[6]", "value": "1.02 fold enrichment (6-mer frequency, TF over GST control)"}, {"measurement": "binding signal", "setting": "[7]", "value": "1.08 fold enrichment (6-mer frequency, TF over GST control)"}, {"measurement": "binding signal", "setting": "[8]", "value": "1.09 fold enrichment (6-mer frequency, TF over GST control)"}, {"measurement": "binding signal", "setting": "[9]", "value": "1.08 fold enrichment (6-mer frequency, TF over GST control)"}, {"measurement": "binding signal", "setting": "[10]", "value": "1.03 fold enrichment (6-mer frequency, TF over GST control)"}, {"measurement": "binding signal", "setting": "[11]", "value": "1.06 fold enrichment (6-mer frequency, TF over GST control)"}, {"measurement": "binding signal", "setting": "[12]", "value": "1.05 fold enrichment (6-mer frequency, TF over GST control)"}, {"measurement": "binding signal", "setting": "[13]", "value": "1.2 fold enrichment (6-mer frequency, TF over GST control)"}, {"measurement": "binding signal", "setting": "[14]", "value": "1.1 fold enrichment (6-mer frequency, TF over GST control)"}, {"measurement": "binding signal", "setting": "[15]", "value": "1.13 fold enrichment (6-mer frequency, TF over GST control)"}, {"measurement": "binding signal", "setting": "[16]", "value": "1.02 fold enrichment (6-mer frequency, TF over GST control)"}, {"measurement": "binding signal", "setting": "[17]", "value": "1.16 fold enrichment (6-mer frequency, TF over GST control)"}, {"measurement": "binding signal", "setting": "[18]", "value": "1.09 fold enrichment (6-mer frequency, TF over GST control)"}]}]}
